# High-throughput results from PubChem.
# Compounds with a hit are over-represented: about 3.2% of the library has one in this group of screens.
# GoLoco inh red – qHTS Assay for Inhibitors of RGS12 GoLoco Motif Activity (Red Fluorophore); Guanine nucleotide-binding protein G(i) subunit alpha-1 (Homo sapiens), P63096; Gai1:RGS12 GoLoco peptide FP, rhodamine, 10 min; Potency, µM (titrated, usually from 61.6 µM), for the others: at the top dose activity, negative = inhibition, most hits filed as inhibitors; 230,000 tested, 0.44% active; active = well fitted inhibition curve with a large enough effect, not every such curve was filed as active; inactive = no such curve, though single readings can be large or run the other way; also: nearly all actives have a fitted effect of over 30% in size
# Target sequence (P63096 whole entry, looked up): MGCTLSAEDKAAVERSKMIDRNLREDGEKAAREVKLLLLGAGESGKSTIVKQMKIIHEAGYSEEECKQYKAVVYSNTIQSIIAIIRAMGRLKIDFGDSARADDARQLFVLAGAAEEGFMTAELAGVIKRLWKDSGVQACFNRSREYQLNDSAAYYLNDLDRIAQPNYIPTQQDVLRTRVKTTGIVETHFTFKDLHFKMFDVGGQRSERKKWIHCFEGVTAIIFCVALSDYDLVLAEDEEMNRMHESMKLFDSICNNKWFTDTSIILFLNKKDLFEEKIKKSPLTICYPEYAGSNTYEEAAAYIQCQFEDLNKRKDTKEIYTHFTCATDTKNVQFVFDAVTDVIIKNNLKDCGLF
# Tau fluor counter – Counterscreen qHTS for Inhibitors of Tau Fibril Formation, Fluorescence Polarization; tau K18 P301L Alexa594 fluorescence, heparin fibrillization; Potency, µM (top dose mostly 57.7 µM), inactives show top-dose activity change, negative = decrease; 280,000 tested, 0.93% active; also: nearly all actives have a fitted effect of over 55% in size
#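 Human tau K18 P301L (15 uM unlabeled, 0.24 uM Alexa 594-labeled) in 100 mM sodium acetate pH 7 with 20 uM heparin, 6 hr at 37 C. ThT 30 uM added, 1 hr ambient; Alexa 594 FP and total fluorescence read at 555/632 nm.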
# TR SRC2 fluor cs – Total Fluorescence Counterscreen for Inhibitors of the Interaction of Thyroid Hormone Receptor and Steroid Receptor Coregulator 2. TRb/SRC2 Texas Red total fluorescence interference. Potency, µM (series often up to 106 µM), inactives show top-dose fluorescence change, negative = quenching. 280,000 tested, 0.29% active; active = well fitted curve in either direction with a large enough effect; inconclusive = small, poorly fitted or top-dose-only effect
#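 Human TRb ligand-binding domain at 0.6 uM with 20 nM Texas Red SRC2 peptide in Tris buffer containing 1 uM T3 and 5% DMSO, incubated with compound 5 h at ambient temperature. Total fluorescence (555/632 nm) calculated as parallel + 2 × perpendicular.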
# Tau ThT inhib – qHTS for Inhibitors of Tau Fibril Formation, Thioflavin T Binding. Microtubule-associated protein tau (Homo sapiens), P10636. recombinant tau K18 P301L (four-repeat tau fragment), heparin-induced fibrillization, ThT fluorescence. Potency, µM (top dose mostly 57.4 µM), inactives show at the top dose activity, negative = inhibition, usual class: inhibitors. 270,000 tested, 2.1% active. AID 1460, 2008; also: nearly all actives have a fitted effect of over 55% in size
# Target sequence (P10636 561-689 P618L limits assumed): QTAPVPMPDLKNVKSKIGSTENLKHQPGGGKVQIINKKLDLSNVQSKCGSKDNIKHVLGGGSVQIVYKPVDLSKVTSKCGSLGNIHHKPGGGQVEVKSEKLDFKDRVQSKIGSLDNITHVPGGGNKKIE
#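 Heparin-induced (20 uM) aggregation of recombinant human K18 P301L tau, 15 uM unlabeled with 0.24 uM labeled, pH 7 acetate buffer, 6 hr at 37 C with compound. Fibrils quantified by 30 uM ThT fluorescence after 1 hr ambient incubation.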
# TRb SRC2 PPI – qHTS for Inhibitors of the Interaction of Thyroid Hormone Receptor and Steroid Receptor Coregulator 2. TRbeta-SRC2 peptide binding, fluorescence polarization; receptor liganded with 1 µM T3. Potency, µM (titrated, usually from 106 µM), for inactives: at the highest dose activity change, negative = inhibition, actives largely listed as inhibitors. 280,000 tested, 0.065% active. Thyroid hormone receptor beta (Homo sapiens), P10828;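 also: plate controls were bound peptide for no effect and peptide without receptor for full effect; nearly all actives have a fitted effect of over 50% in size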
#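 Compounds were added to 0.6 uM TRb ligand-binding domain and 20 nM Texas Red-labeled SRC2 peptide in Tris buffer containing 1 uM T3, incubated 5 hr at ambient temperature, then read by fluorescence polarization.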
# Tau FP inhib – qHTS for Inhibitors of Tau Fibril Formation, Fluorescence Polarization; Potency, µM (series often up to 57.7 µM), for inactives: top-dose activity, negative = inhibition, usual class: inhibitors; K18 P301L tau heparin fibrillization, Alexa594 FP, 6 h; AID 1468, 2008; 280,000 tested, 0.39% active; Microtubule-associated protein tau (Homo sapiens), P10636; also: nearly all actives have a fitted effect of over 55% in size
#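 Read-out: fluorescence polarization of Alexa 594-labeled tau (0.24 uM), 555 nm excitation, 632 nm emission. Mixtures held 15 uM unlabeled K18 P301L, compound and 20 uM heparin, pH 7 acetate buffer, incubated 6 hr at 37 C.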
# Starred values were filed as active, the others as inactive; ? = inconclusive; / = not tested or not shown; ! = not confirmed by another sample; [ ] = remark or other dose. Unless noted, calls follow the shape of the dose curve; as a rule, active = well fitted curve in the direction sought with a large enough effect; inconclusive = small, poorly fitted or top-dose-only effect, or another doubt; inactive = no such curve, though single readings can be large; an effect the other way counts as inactive or inconclusive. Unless noted, % is scaled to controls: 0 for no effect and ±100 for the full control effect; potency is read from the fitted curve at half-maximal effect.
SMILES,GoLoco inh red,Tau fluor counter,TR SRC2 fluor cs,Tau ThT inhib,TRb SRC2 PPI,Tau FP inhib
COc1cc2c(cc1O)C[C@@H]1c3c(cc(O)c(OC)c3-2)CCN1C,0%[14.2 µM],/,/,/,/,/
Cc1nonc1OCCNc1ccc([N+](=O)[O-])c2cccnc12,-3%,?,-2%,7.1µM*,-1%,-11%
O=C(OC1Cc2c(O)cc(O)cc2OC1c1cc(O)c(O)c(O)c1)c1cc(O)c(O)c(O)c1 (stereo unspecified),-4%,6.3µM*[quencher],-9%,6.3µM*,5%,18µM*
N#CC(C#N)=NNc1ccc(S(=O)(=O)N2CCCC2)cc1,0%,-28%,-11%,18µM*,6%,15%
CCOP(=S)(OCC)SC(CCl)N1C(=O)c2ccccc2C1=O (stereo unspecified),/,/,-3%[201 µM],/,-4%[201 µM],/
O=C(Nc1ccc2nc(-c3cccs3)c(-c3cccs3)nc2c1)NC1CC1,7%,?,3%,?,1%,22µM*
C[N+]1(C)CCN(c2ccccc2)CC1,28µM*!,-12%,-1%,-7%,-3%,-9%
CCOCCOC(C)=O,28µM*,/,-2%,/,1%,/
Cc1ccc2[nH]c(C)c(CCNC(=O)c3cc4cc([N+](=O)[O-])ccc4oc3=O)c2c1,23%,?,0%,?,1%,13%
[O-]/[N+](=C/c1cccnc1)c1ccc(Br)cc1,7%,-20%,-3%,28µM*,2%,?
CN(C)c1ccc(C=C2C(=O)NC(=S)NC2=O)cc1[N+](=O)[O-],-12%,?,0%,32µM*,3%,?
O=C1NC(=O)C(=C/C=C/c2coc3ccc(Br)cc3c2=O)C(=O)N1,-176%,-20%,25µM*[fluorescent],7.9µM*,?,?
Cn1c(=O)c2[nH]cnc2n(C)c1=O.[CH2-][C@H](Cc1cccc2cc(C(=O)O)c(=O)oc12)OC.[Hg].[OH-],-2%[14.2 µM],/,/,/,/,/
CNC(=O)O/N=C(\SC)C(=O)N(C)C,/,/,-3%[201 µM],/,-9%[201 µM],/
CCOCn1c(-c2ccc(Cl)cc2)c(C#N)c(Br)c1C(F)(F)F,/,/,-4%[201 µM],/,2%[201 µM],/
O=C1NC(=O)N(c2ccccc2)C(=O)/C1=C\C=C\c1ccccc1,-2%,-22%,-4%,11µM*,4%,?
Clc1ccc(C(Cl)(Cl)Cl)cc1,/,/,-5%[201 µM],/,2%[201 µM],/
Nc1ccccc1O.O.O=C(O)[C@H]1[O][Sb][O][C@H]1C(=O)O,5%[14.2 µM],/,/,/,/,/
N#CC(C#N)=NNc1cccc(Cl)c1,2%,?,-8%,4.5µM*,11%,?
[N-]=[N+]=[N-],9%,/,-2%,/,6%,/
C/C=C(\C)C(=O)O[C@H]1C[C@@H](OC(C)=O)[C@@]2(C(=O)OC)CO[C@H]3[C@@H](O)[C@@](C)([C@]45O[C@@]4(C)[C@H]4C[C@@H]5O[C@@H]5OC=C[C@@]54O)[C@H]4[C@]1(CO[C@]4(O)C(=O)OC)[C@@H]32,/,/,-3%[201 µM],/,-2%[201 µM],/
O=c1[nH]c(=S)n(C2CC2)c(O)c1/C=N/Nc1ccccc1,19%,-29%,10%,11µM*,7%,?
O=C(O)C(O)(c1ccc(-c2ccccc2)cc1)c1ccc(-c2ccccc2)cc1,4%[14.2 µM],/,/,/,/,/
C[N+]1(C)C2CCC1CC(OC(=O)c1ccccc1)C2 (stereo unspecified),4µM*,-13%,-7%,/,4%,0%
Oc1ccc(/C=N/NP(=S)(c2ccccc2)c2ccccc2)cc1,-12%,13µM*[quencher],-1%,?,-23%,?
SMILES,GoLoco inh red,Tau fluor counter,TR SRC2 fluor cs,Tau ThT inhib,TRb SRC2 PPI,Tau FP inhib
O=C(Nc1ccccc1)Nc1cnns1,/,/,-2%[201 µM],/,5%[201 µM],/
CCc1ccc(OCC(=O)N2CCN(CCc3ccncc3)CC2)cc1,/,-7%,708µM*[quencher],-10%,-16%,5%
Nc1ccccc1Cl,50µM*,/,-1%,/,8%,/
N#Cc1cc(I)c(O)c(I)c1,/,/,-5%[201 µM],/,9%[201 µM],/
CN1COCN(Cc2cnc(Cl)s2)/C1=N\[N+](=O)[O-],/,/,3%[201 µM],/,-1%[201 µM],/
NS(=O)(=O)c1ccc(N=Nc2c(O)[nH]c(=S)[nH]c2=O)cc1,0%,-13%,-24%,5.6µM*,-1%,-4%
CC(=O)O[C@@H]1C[C@@]2(C)C(c3ccoc3)C[C@H]3O[C@]32[C@]2(C)C(=O)C(O)=C3C(C)(C)C(=O)C=C[C@]3(C)C12 (stereo partly specified),-28%,-8%,-1%,25µM*,-6%,?
O=c1[nH]c(=S)[nH]c(O)c1N=Nc1ccc(OC(F)F)cc1,5%,-4%,-4%,4µM*,4%,6%
CON(C)C(=O)Nc1ccc(Br)c(Cl)c1,/,/,-6%,/,4%,/
CCOc1ccc(C(C)(C)COCc2cccc(Oc3ccccc3)c2)cc1,/,/,0%[201 µM],/,0%[201 µM],/
CN1C(=O)C(=Cc2ccc(N3CCCCCC3)o2)C(=O)N(C)C1=S,215%,?,1%,13µM*,-15%,-4%
Cn1c(O)c(N=Nc2cccc(S(=O)(=O)N3CCOCC3)c2)c(=O)n(C)c1=O,7%,6%,0%,5%,5%,9%
O=C1NC(=O)N(Cc2ccc(F)cc2)C(=O)/C1=C\C=C\c1ccco1,201%,/,7%,/,6%,/
Cc1cccc(N2C(=O)NC(=O)/C(=C\c3ccc4c(c3)CCCN4Cc3ccccc3)C2=O)c1,-35%,-15%,10%,?,12%,-14%
CCCSC(=O)N(CCC)CCC,/,/,5%[201 µM],/,4%[201 µM],/
CN1C(=O)NC(=O)/C(=C/c2ccc([N+](=O)[O-])o2)C1=O,-24%,-29%,7%,13µM*,0%,?
